Bioassay records deposited in PubChem by several laboratories.
Neddylation inh: blocks human cullin neddylation | hit rate 0.58% among 360,000 | P61081+Q13564 | TR-FRET cullin neddylation, biochemical | calls only at 25 µM; in the data active means inhibition above about 36%
Target sequence (P61081 whole entry, looked up): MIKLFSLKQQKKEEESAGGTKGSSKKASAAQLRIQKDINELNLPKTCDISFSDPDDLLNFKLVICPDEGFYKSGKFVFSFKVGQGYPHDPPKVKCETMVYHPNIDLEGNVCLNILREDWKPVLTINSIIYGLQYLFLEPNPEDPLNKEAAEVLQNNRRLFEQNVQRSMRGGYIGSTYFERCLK
Target sequence (Q13564 whole entry, looked up): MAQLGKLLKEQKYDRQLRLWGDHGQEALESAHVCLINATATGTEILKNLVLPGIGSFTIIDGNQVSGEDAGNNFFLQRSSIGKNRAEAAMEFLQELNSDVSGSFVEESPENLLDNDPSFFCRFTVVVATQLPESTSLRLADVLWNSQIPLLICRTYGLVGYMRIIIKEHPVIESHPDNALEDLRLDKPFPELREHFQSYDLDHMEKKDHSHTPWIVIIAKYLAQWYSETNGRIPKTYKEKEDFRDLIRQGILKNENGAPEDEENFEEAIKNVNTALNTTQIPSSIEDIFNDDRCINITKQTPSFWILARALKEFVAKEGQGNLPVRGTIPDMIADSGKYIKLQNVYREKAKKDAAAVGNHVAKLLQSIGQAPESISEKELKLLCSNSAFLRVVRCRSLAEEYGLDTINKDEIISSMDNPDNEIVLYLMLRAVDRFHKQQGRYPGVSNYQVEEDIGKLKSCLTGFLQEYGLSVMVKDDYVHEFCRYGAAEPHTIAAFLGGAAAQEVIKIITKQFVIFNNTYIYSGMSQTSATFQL
PKA-R1A activ: PKA-R1A complex activation; P00514+P68181; PKA-R1A dissociation, Cy5-IP20 fluorescence polarization; scaled: DMSO 0%, 113 µM cGMP 100%; activation, % at 11.4 µM; hit rate 0.083% among 340,000; AID 504707;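 active means percent activation above the mean of all tested compounds plus 3 SD, cut at about 19% in these data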;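 further: higher means more PKAc released from R1A so a rise in polarization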
PolyA inhibitor: inhibitors of polyadenylation in S. cerevisiae; S. cerevisiae SKY197-pL101 polyadenylation reporter, beta-gal luminescence; efflux-impaired pdr1/pdr3 knockout yeast; score 100 = 6 SD above DMSO; activity score, % at 12 µM; hit rate 0.02% among 300,000; AID 1875;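 active means lowest replicate activity score at least 50, where 100 means six control SD above control mean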;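 further: yeast exposed to compound for 9 h at 30 °C; higher score means more reporter readthrough which indicates perturbed polyadenylation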
PKA-R2B activ: PKA-R2B complex activation; P22694+P31323; PKA-R2B holoenzyme dissociation, Cy5-IP20 fluorescence polarization; R2B truncated from residue 108, S112A mutant; 0% DMSO only, 100% 113 µM cGMP; activation, % at 11.4 µM; hit rate 0.079% among 340,000; AID 504700;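 active means activation above a cutoff set at the mean over all compounds plus 3 SD, cut at about 18% in these data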;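 further: higher means more holoenzyme dissociation and a rise in polarization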
Starred values were filed as active, the others as inactive; i = inactive; ? = inconclusive; · = no result given; + = active, no number. Hits are enriched below; roughly 0.72% of the tested compounds scored in any of these assays.

SMILES	Neddylation inh	PKA-R1A activ	PolyA inhibitor	PKA-R2B activ
CCOC(=O)NN1C(=O)c2ccccc2NC1(C)C	·	-8	19	-7
Cn1cncc1C#Cc1ccc2cc(CCCO)oc(=O)c2c1	+	-7	·	-2
NC(=S)Nc1cccc2cc3ccccc3cc12	+	4	-18	5
Cc1ccc(NC(=O)C2CC(=O)n3c(nc4ccccc43)N2)cc1Cl (stereo not given)	i	3	4	4
CCOc1ccccc1NC(=O)CN1c2cccc3cccc(c23)S1(=O)=O	+	1	·	-4
COc1ccc(-c2cc3nc(C)c(CCC(=O)NCc4ccco4)c(C)n3n2)c(OC)c1	·	4	-10	-7
COc1cc(/C=N/NC(=O)c2ccc(CN3C(=O)c4cccc5cccc3c45)cc2)cc(OC)c1O	+	3	-6	3
CC(=O)c1ccc(-c2ccc(C(=O)Nc3nc(-c4ccccn4)cs3)o2)cc1	+	-5	·	-5
Nn1c(SCc2cccc(Br)c2)nnc1-c1ccncc1	i	-12	12	-4
Cc1ccc(CNC(=O)c2nccnc2C(=O)O)cc1	i	-6	11	-9
COc1ccccc1-c1nc(C#N)c(N2CCN(Cc3ccccc3)CC2)o1	+	7	-8	-2
CCN(CC)c1ccc(/C=N/NC(=O)c2cccc(N3CCCC3=O)c2)cc1	+	-7	·	1
Cc1cccc(NC(=O)C2CCCN(C(=O)Nc3ccc(F)cc3)C2)c1 (stereo not given)	i	-1	9	-8
CCN1CCN(C(=O)c2cnn3c(C(F)F)cc(-c4ccc(C)cc4)nc23)CC1	+	-6	-1	-10
COc1ccc(OC)c(C2C(C#N)=C(N)Oc3cc(N)ccc32)c1 (stereo not given)	i	-6	-10	-7
CCCCCCN=C1CC(C)(C)CC(=O)/C1=C(/O)CCC	i	0	-18	-5
CC(=Nc1ccc(C)cc1)c1sc2ccccc2c1O	i	10	-20	-3
CCN1C(=O)c2cccc3c(S(=O)(=O)Nc4ncccc4C)ccc1c23	+	13	-17	7
Cc1ccc(C(=O)N2CC(C)OC(C)C2)cc1S(=O)(=O)N1CCCCC1 (stereo not given)	i	-2	·	1
O=C(NCCCn1ccnc1)c1ccccc1NS(=O)(=O)c1ccc(F)c(F)c1	i	-4	2	-6
Cc1ccc(C(=O)O)cc1N=Cc1cc(Br)cc(Br)c1O	+	7	-19	-3
Cc1c2c(=O)n(-c3nc4ccccc4s3)nc-2cc(O)n1Cc1ccccc1	+	-2	·	10
CSc1ncccc1C(=O)OCC(=O)NC1CCCC1	i	10	·	0
O=C(O)CCC(=O)N1N=C(c2cccs2)CC1c1cn(-c2ccccc2)nc1-c1ccccc1 (stereo not given)	+	-3	-13	-1
Cc1cc(C)c(C)c(S(=O)(=O)Nc2ccccc2C(=O)NCCCn2ccnc2)c1C	+	-5	?	9
SMILES	Neddylation inh	PKA-R1A activ	PolyA inhibitor	PKA-R2B activ
COC(=O)c1n[nH]n(-c2cc(Cl)cc(Cl)c2)c1=O	i	-7	-8	-1
CN(CCCNC(=O)c1cc2c(=O)[nH]c3ccccc3c2n1C)Cc1ccccc1	i	8	-9	7
CCOC(=O)Cn1nc(/C=C/c2ccc(C(C)C)cc2)ccc1=O	+	-8	3	-15
O=c1ccc2cc3c4c(c2o1)CCCN4CCC3	+	10	-10	10
COc1cc(C(=O)Nc2scc(-c3ccc(C)cc3)c2C(=O)O)cc(OC)c1OC	·	-5	-8	-6
c1cncc(-c2nnc(-c3cccs3)o2)c1	+	-4	5	8
O=c1oc2c3c4c(cc2s1)CCCN4CCC3	i	-4	-16	-3
COc1ccc(-c2ccc3nncn3c2)cn1	i	·	·	·
S=c1[nH]nc(-c2ccccc2)n1/N=C/C=C/c1ccco1	i	-3	-2	-1
O=S(=O)(O)c1ccc(O)c2cc(Nc3ccccc3)ccc12	i	9	·	-7
O=S(=O)(O)c1cc(O)c2ccc(Nc3ccccc3)cc2c1	+	4	·	0
CC1(C)Oc2ccc3ccc(=O)oc3c2CC1O (stereo not given)	+	1	16	1
COc1cccc2cc(-c3nc4ccccc4o3)c(=O)oc12	i	-1	103*	-6
O=C(O)C/C(=C\c1cc(Cl)c2c(c1)OCO2)c1nc2ccccc2s1	i	-2	8	-7
Cc1ccc(Cn2c(/C=C/c3ccco3)nc3ccccc32)cc1	+	2	-9	-3
OCC(Cc1ccccc1)Nc1c2ccccc2nc2ccccc12 (stereo not given)	+	-13	-17	-6
COc1ccc2oc(C(=O)NCC(c3ccco3)N(C)C)c(C)c2c1 (stereo not given)	+	-12	-4	4
Cc1cc(C(=O)N2CCN(c3ncccc3C#N)CC2)no1	i	4	0	5
CCN(CC)c1ccc2cc(C(N)=O)c(=O)oc2c1	+	-3	-5	-2
CCN(CC)CCOC(=O)c1ccc(N/C=C(/C#N)c2nc(-c3ccc(OC)c(OC)c3)cs2)cc1	+	7	3	-4
COc1ccc(CC(=O)N2CCN(c3ccc(C4=NNC(=O)CC4C)cc3)CC2)cc1 (stereo not given)	+	-7	13	-1
COc1ccc2nc(NC(=O)c3ccco3)sc2c1	+	-6	-20	-3
CCOc1ccc(CCNC(=O)COC(=O)c2ccc(OC(C)C)cc2)cc1OCC	i	2	0	2
CC(C)N(Cc1ccccc1)C(=O)C1CCN(c2ncnc3c2nc2n3CCCCC2)CC1	i	-8	-21	6
Cc1sc2ncn(/N=C/c3ccco3)c(=O)c2c1C	i	-2	8	7
SMILES	Neddylation inh	PKA-R1A activ	PolyA inhibitor	PKA-R2B activ
COc1ccc(-c2noc(N3CCCC(C(=O)Nc4ccc(F)cc4F)C3)n2)cc1 (stereo not given)	i	4	21	-13
C/C(=N\NC(=O)c1cc2ccccc2cc1O)c1ccc(C)o1	+	-3	29	-14
Cc1cnc(NC(=O)c2ccc(-c3ccc([N+](=O)[O-])cc3)o2)s1	i	-10	·	-8
COC(=O)C1CCN(C(=O)c2cc3c(=O)n4cccc(C)c4nc3n2Cc2ccccc2)CC1	i	3	17	3
CC(C)Cc1nc(N2CCN(C(=O)c3ccco3)CC2)c(C#N)c2c1CCCC2	i	-9	8	4
Cc1nc(NC(=O)CSc2nccn2C)sc1C(=O)N(C)C	i	8	-8	3
O=C1C=C(c2ccccc2)OC(=O)C1C(=O)c1ccccc1 (stereo not given)	i	0	121*	13
O=C(N/N=C/c1cccc(F)c1)c1cc(-c2ccco2)nc2ccccc12	+	0	-14	-2
CC(C)C(C(=O)NC1CCCC1)N1CCC(O)(c2ccc(Cl)cc2)CC1 (stereo not given)	i	·	·	·
